Inconclusive results are not listed. A call without a number means that no potency is given here. Activity calls are given as the source filed them. The call rests on the fitted dose curve; in most records, active means well fitted curve in the direction sought with a large enough effect; inconclusive means small, poorly fitted or top-dose-only effect, or another doubt; inactive means no such curve, though single readings can be large or run the other way.
Assay: Cell viability assay for measurement of the protective activity of small molecules against cell death caused by Zika virus infection in human astrocytes
Details: human astrocytes ZIKV-induced death, ATP luminescence, 72 h; series mostly up to 46.1 µM
Description: National Center for Advancing Translational Sciences [NCATS] Johns Hopkins University School of Medicine Florida State University Assay Overview: Zika virus infection causes cell death in certain cell types including human neural progenitor cells (hNPCs), astrocytes, and astrocytoma cell line (SNB-19). This cell viability assay measures the ATP content (level) in human astrocytes using a luminescence readout that is proportional to viable cell numbers. Decrease in the luminescence signal after Zika virus infection indicates the cell death caused by Zika virus. Small molecule inhibitors […] the decreased luminescence signal after Zika virus infection, indicating the protective effect of that small molecule on the cell death caused by Zika virus infection. This observed protective effect of small molecules against Zika virus induced cell death may result from inhibition of virus replication or cellular response to the virus infection.
Assay Protocol Summary: The medium for astrocytes contains AM basal medium (ScienCell, Cat.# 1801), AGS (ScienCell, Cat.# 1801), 10% FBS, and 1% Pen/Strep. The ATP content assay kit (PerkinElmer, Cat.# 6016731) was used to determine cell viability. The reagent was reconstituted and prepared as described by the manufacturer. Cells were seeded in 384- or 1536-well assay plates and cultured at 37 C with 5% CO2 for 16 to 20 hours. The typical cell seeding density in the 1536-well plate assay is 350 cells/well in 3 ul medium for astrocytes in the tissue cultured treated/PDL coated plates. Compounds were added to cells and incubated for one hour before addition of ZIKV solution to cells (2 FFU/cell). After incubation at 37 C with 5% CO2 for 72 hours, the reagent mixture of the ATP content assay kit was added to each well, followed by incubation at room temperature for 10 minutes. The luminescence intensity of the assay plates was measured using a ViewLux plate reader (PerkinElmer). […] The percentage inhibitions of the decreased cell viability by small molecule inhibitors were then calculated.

Structure (SMILES) | Potency
O=C(c1ccccc1)c1ccc2n1CCC2C(=O)O (stereo not given) | inactive
Cc1c(C(=O)O)c(O)cc2c1C(=O)c1c(O)c([C@@H]3O[C@H](CO)[C@@H](O)[C@H](O)[C@H]3O)c(O)c(O)c1C2=O | inactive
O=S(=O)(CC1CS1)c1ccc(Oc2ccccc2)cc1 (stereo not given) | inactive
Cc1ccc(C(=O)c2ccc(CC(=O)O)n2C)cc1 | inactive
CN(C)c1ccc(N=NS(=O)(=O)O)cc1 | inactive
O=C(O)Cc1ccc(-c2ccccc2)cc1 | inactive
CN(C)c1cc(NC(=O)CNC(C)(C)C)c(O)c2c1C[C@@H]1C[C@H]3[C@H](N(C)C)C(=O)C(C(N)=O)=C(O)[C@@]3(O)C(=O)C1=C2O | inactive
Cc1nc(-c2ccc(OCC(C)C)c(C#N)c2)sc1C(=O)O | inactive
NC(N)=NN=C(/C=C/c1ccc([N+](=O)[O-])o1)/C=C/c1ccc([N+](=O)[O-])o1 | inactive
CC(=Cc1ccccc1)C=C1SC(=S)N(CC(=O)O)C1=O | inactive
CC(C)(C)OC(=O)CN(Cc1ccc(Cl)cc1)Cc1ccc([N+](=O)[O-])s1 | inactive
Clc1ccccc1-c1nc(-c2ccncc2)no1 | inactive
O=S(=O)(O)CCSSCCS(=O)(=O)O | inactive
CC(C)N[C@@H]1CCn2c(=O)[nH]c3cccc(c32)[C@@H]1O | inactive
O=C(Nc1cc2cc[nH]c2cn1)c1ccccc1 | inactive
Cc1cc(O)c2c(c1)C(=O)c1cc(O)cc(O)c1C2=O | inactive
Cc1ccc2c(n1)Oc1ccc(C(C)C(=O)OCC(=O)N(C)C)cc1C2 (stereo not given) | inactive
O=C(O)CCC(=O)c1ccc(-c2ccccc2)cc1 | inactive
O=C1NC(=O)C(=Cc2ccc(-c3ccc(F)cc3)o2)S1 | inactive
CN1CCN(c2cc3c(nn2)Oc2ccccc2N3C)CC1 | inactive

Structure (SMILES) | Potency
O=C1C(Cl)=C(NCCN2CCOCC2)C(=O)c2ncccc21 | inactive
COC1(CS(=O)c2ccccc2)CCN(CCc2c[nH]c3ccc(F)cc23)CC1 (stereo not given) | inactive
Cc1[nH]c(C=C2C(=O)Nc3ccccc32)c(C)c1CCC(=O)O | inactive
Cc1ccc(O)c(N=Nc2ccccc2)n1 | inactive
COCCn1c2c([n+](Cc3cnccn3)c1C)C(=O)c1ccccc1C2=O | inactive
N[C@H](CSC(c1ccccc1)(c1ccccc1)c1ccccc1)C(=O)O | inactive
Nc1ccc2c(c1)CN1C(=O)c3ccccc3C1=N2 | inactive
O=c1c2ccccc2[se]n1-c1ccccc1 | inactive
CC(C)OC(=O)CCCC=CC[C@@H]1[C@H](C=C[C@@H](O)COc2cccc(C(F)(F)F)c2)[C@H](O)C[C@@H]1O | inactive
O=c1cc(-c2ccccc2)oc2cc(O)cc(O)c12 | inactive
CCN1CCC(n2cc(CNc3cc(Cl)c4ncc(C#N)c(Nc5ccc(F)c(Cl)c5)c4c3)nn2)CC1 | inactive
CN(C)c1ccc(/C=C2\C(=O)Nc3ccccc32)cc1 | inactive
CNC1[C@H](O)C(O[C@@H]2C(O)C(O[C@H]3O[C@H]([C@@H](C)NC)CC[C@H]3N)[C@@H](N)C[C@H]2N)OC[C@]1(C)O (stereo not given in full) | inactive
CC(C(=O)O)c1ccc(-c2ccccc2)c(F)c1 (stereo not given) | inactive
CO[C@H]1C(=O)[C@]2(C)[C@@H](OC)C[C@H]3OC[C@@]3(OC(C)=O)[C@H]2[C@H](OC(=O)c2ccccc2)[C@]2(O)C[C@H](OC(=O)[C@H](O)[C@@H](NC(=O)OC(C)(C)C)c3ccccc3)C(C)=C1C2(C)C | inactive
C=CCCCCCCCCC(=O)O | inactive
Cc1ccc(O)c(-n2nc3ccccc3n2)c1 | inactive
COc1cccc(-c2ccc(NC(=O)C3=C(C(=O)O)CCC3)c(F)c2)c1 | inactive
c1ccc2[nH]c(-c3cscn3)nc2c1 | inactive
COc1ccc(/C=C/C(=O)Nc2ccccc2C(=O)O)cc1OC | inactive

— PubChem BioAssay AID1224856 (National Center for Advancing Translational Sciences (NCATS), 2016)
